Test [1] in a line: Nuclear factor erythroid 2-related factor 2/antioxidant responsive element (Nrf2/ARE) small molecule agonists: luciferase reporter gene qHTS assay in human keratinocytes (AID 1919969). Note: nearly all actives have a fitted effect of over 35% in size. Note: potency is the fitted concentration of half-maximal effect. As to conditions: KeratinoSens HaCaT ARE-luciferase, luminescence, 24 h; series mostly up to 92.4 µM.
The target of test [2] is Gonadotropin-releasing hormone receptor (Homo sapiens) (UniProt P30968). The experiment in a line: Human gonadotropin-releasing hormone receptor (GnRHR) small molecule agonists, calcium flux assay in GnRHR-HEK293 cells (AID 1920063). Note: nearly all actives have a fitted effect of over 35% in size. Note: potency is the fitted concentration of half-maximal effect. Particulars: calcium flux fluorescence, agonist mode; series mostly up to 57.6 µM. Put shortly: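 Calcium-dye fluorescence, Ex/Em=480/540, recorded every 1 sec over 3 min after compound addition to GnRHR-HEK293 cells. Cells had been seeded 18 hours earlier and dye-loaded for 1 hour at 37 C. Fifteen concentrations, triplicates.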

Test [3] addresses KiSS-1 receptor (Homo sapiens) (UniProt Q969F8). The experiment in a line: Human kisspeptin (KISS1R) small molecule agonists, calcium flux assay in KISS1R-HEK293 cells (AID 1920064; active = well fitted activation curve with a large enough effect in the repeat runs; note: potency is the fitted concentration of half-maximal effect). As to conditions: KISS1R-HEK293, calcium flux fluorescence, agonist; series mostly up to 76.8 µM. The essentials:
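Calcium flux read-out: kinetic fluorescence at Ex/Em=480/540, 1 s intervals over 3 min, after pin-tool compound addition to dye-loaded KISS1R-HEK293 cells. Fifteen concentrations, triplicates.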

Test [4] in a line: G protein-coupled receptor (GPCR) small molecule agonists, calcium flux assay: HEK293 wild type cell line counter screen (AID 1920065). Note: potency is the fitted concentration of half-maximal effect. Particulars: HEK293 WT calcium flux, fluorescence, agonist mode; series mostly up to 57.6 µM. Put shortly: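 Agonist mode; 18 h seeding at 37 C, 1 h dye load at 37 C; compounds pinned from DMSO, ATP as positive control; kinetic fluorescence 480/540 nm, 3 min, 1 s reads; 15 concentrations, triplicate.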

Test [5] can be described thus: p53 small molecule agonists, cell-based qHTS assay with human liver microsomes: qHTS cell viability counter screen (AID 1963579). Note: nearly all actives have a fitted effect of over 45% in size. Note: potency is the fitted concentration of half-maximal effect. Particulars: p53RE-bla HCT-116 viability, ATP luminescence, 16 h, HLM; series mostly up to 66 µM. The essentials:
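Tox21 library compounds, delivered from DMSO stocks, were tested on p53RE-bla cells together with 0.5 mg/mL human liver microsomes and 0.5 mg/mL NADPH (final) over 16 h at 37 C; CellTiter-Glo luminescence served as the cytotoxicity measure.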

Test [6] has as its target 5-hydroxytryptamine receptor 2A (Homo sapiens) (UniProt P28223). In words: 5-hydroxytryptamine receptor 2A (HTR2A) small molecule antagonists, cell-based qHTS assay (AID 1963586). Note: nearly all actives have a fitted effect of over 45% in size. Note: potency is the fitted concentration of half-maximal effect. As to conditions: HTR2A-CHO cells, DOI-induced calcium flux, fluorescence; series mostly up to 61.5 µM. The essentials: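 CHO cells stably expressing human HTR2A were plated for 18 h at 37 C, then loaded with calcium dye for 1 h. Compounds were preincubated 5 min at room temperature before DOI (4 nM solution) was added. Kinetic fluorescence was read for 3 min.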

The target is the same in test [7]. In words: 5-hydroxytryptamine receptor 2A (HTR2A) small molecule agonists, cell-based qHTS assay (AID 1963587). Note: nearly all actives have a fitted effect of over 30% in size. Note: potency is the fitted concentration of half-maximal effect. Particulars: HTR2A-CHO cells, calcium flux fluorescence, agonist mode; series mostly up to 76.8 µM. Put shortly: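 CHO cells stably expressing human HTR2A, plated 18 h, loaded with calcium dye 1 h at 37 C. Agonist mode: compounds added and intracellular calcium fluorescence recorded kinetically for 2 min at 1 sec intervals.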

Test [8] addresses Muscarinic acetylcholine receptor M1 (Homo sapiens) (UniProt P11229). In words: Cholinergic receptor muscarinic 1 (CHRM1) small molecule antagonists, cell-based qHTS assay (AID 1963588). Note: nearly all actives have a fitted effect of over 40% in size. As to conditions: CHRM1-CHO antagonist mode, calcium flux fluorescence; series mostly up to 61.5 µM. Put shortly: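 Compounds were tested at 15 concentrations in three independent runs. Dye-loaded CHRM1-CHO cells were exposed 5 min at room temperature before stimulation by acetylcholine added at 50nM. Intracellular calcium was read kinetically on FDSS for 3 min.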

Test [9] has the same target. In words: Cholinergic receptor muscarinic 1 (CHRM1) small molecule agonists, cell-based qHTS assay (AID 1963589). Note: nearly all actives have a fitted effect of over 35% in size. Note: potency is the fitted concentration of half-maximal effect. Particulars: CHRM1-CHO cells, agonist mode, calcium flux fluorescence; series mostly up to 76.8 µM. Put shortly: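 Calcium flux read-out: kinetic fluorescence at 1 sec intervals after pin-tool compound addition to dye-loaded CHRM1-CHO cells (human M1). Agonist mode; 15 concentrations tested in triplicate independent runs.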

The target in test [10] is Beta-2 adrenergic receptor (Homo sapiens) (UniProt P07550). In words: Adrenergic beta2 receptor (ADRB2) small molecule antagonists, cell-based qHTS assay (AID 1963592). Note: nearly all actives have a fitted effect of over 50% in size. Note: potency is the fitted concentration of half-maximal effect. As to conditions: CHO-ADRB2 cells, isoproterenol-stimulated cAMP HTRF ratio, 0.5 h; series mostly up to 92.4 µM. Put shortly: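 Assay format: CHO-ADRB2 cells, 18-20hr seeding at 37C/5% CO2, then compound plus 1nM isoproterenol agonist mix for 0.5hr RT. Homogeneous time-resolved fluorescence cAMP detection after 1hr, expressed as 665/615 nm ratio.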

For test [11], the target named is D(2) dopamine receptor (Homo sapiens) (UniProt P14416). The experiment in a line: Dopamine D2 receptor (DRD2) small molecule antagonists, cell-based qHTS assay (AID 1963595; active = well fitted inhibition curve with a large enough effect in the signal ratio in the repeat runs, with a control signal flat; the % refers to the signal ratio; note: potency is the fitted concentration of half-maximal effect). As to conditions: HEK293-DRD2 cAMP HTRF antagonist mode; series mostly up to 92.4 µM. Put shortly: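 Readout: HTRF cAMP, cAMP-d2 competing with cellular cAMP for anti-cAMP cryptate, read after 1 h. Cells: DRD2-HEK293. Conditions: 0.1 mM Ro20-1724, 12 nM quinpirole, 200 nM NKH477, 30 min RT.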

The nature of test [12]: p53 small molecule agonists, cell-based qHTS assay: qHTS cell viability counter screen (AID 1963581). Note: nearly all actives have a fitted effect of over 45% in size. Particulars: p53RE-bla HCT-116 viability, ATP luminescence, 16 h; series mostly up to 66 µM. Put shortly: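 Cytotoxicity read-out: ATP-based luminescence (CellTiter-Glo, 30 min RT) measured in the same wells as the p53 reporter assay, HCT-116 p53RE-bla cells, 16 h compound exposure at 37 C.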

Test [13] is described as follows: p53 small molecule agonists, cell-based qHTS assay (AID 1963582; active = well fitted activation curve with a large enough effect in the signal ratio in the repeat runs, not every such curve was filed as active; the % refers to the signal ratio). As to conditions: HCT-116 p53RE-bla reporter, beta-lactamase FRET ratio, 16 h; series mostly up to 66 µM. The essentials:
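Fluorescence intensity read-out of a beta-lactamase reporter under a p53 response element. Cells were exposed to DMSO-dissolved compounds for 16 h at 37 C, then developed with FRET substrate for 2 h at RT.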

Test [14] can be described thus: cAMP Responsive Elements (CRE) small molecule agonists, cell-based qHTS assay (AID 1963590). As to conditions: CRE-bla HEK293T, beta-lactamase FRET ratio, 3 h; series mostly up to 92.4 µM. Put shortly:
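Beta-lactamase reporter readout: LiveBLAzer B/G FRET substrate, 2 h at room temperature, added after 3 h compound treatment of CRE-bla HEK 293T cells at 37 C/5% CO2.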

Test [15] concerns the target Beta-2 adrenergic receptor (Homo sapiens) (UniProt P07550). The experiment in a line: Adrenergic beta2 receptor (ADRB2) small molecule agonists, cell-based qHTS assay (AID 1963593).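 Note: CHO cells stably overexpressing human ADRB2.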 As to conditions: CHO-ADRB2 cells, cAMP HTRF, 30 min; series mostly up to 92.4 µM. Put shortly:
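CHO cells stably over-expressing ADRB2 were plated overnight at 37C, then dosed with compounds plus a stimulation mix containing 100uM IBMX and 25uM Ro-20-1724 for 0.5hr at room temperature. cAMP was measured by HTRF competition, 1hr.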

Test [16] concerns the target D(2) dopamine receptor (Homo sapiens) (UniProt P14416). In words: Dopamine D2 receptor (DRD2) small molecule agonists, cell-based qHTS assay (AID 1963594). Note: nearly all actives have a fitted effect of over 35% in size. As to conditions: HEK293-DRD2 cAMP HTRF, agonist mode, 30 min; series mostly up to 92.4 µM. The essentials: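 HEK293 cells stably expressing human DRD2, pre-treated with PDE inhibitor Ro20-1724 (0.1 mM final) and compound 10 min at room temperature, then stimulated with NKH477 (200nM […]) for 30 min. cAMP read by HTRF (665/620 nm).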

Test [17] is described as follows: p53 small molecule agonists, cell-based qHTS assay with rat liver microsomes: qHTS cell viability counter screen (AID 1963580). Note: nearly all actives have a fitted effect of over 45% in size. Note: potency is the fitted concentration of half-maximal effect. Particulars: p53RE-bla HCT-116 + rat microsomes, ATP viability, 16 h; series mostly up to 66 µM. The essentials: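 Cytotoxicity counter screen: intracellular ATP measured by CellTiter-Glo luminescence in the same wells as the beta-lactamase reporter read, on HCT-116 p53RE-bla cells exposed 16 h at 37 C to compounds with rat liver microsomes and NADPH, each 0.5 mg/mL final.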

Test [18] in a line: cAMP Responsive Elements (CRE) small molecule antagonists, cell-based qHTS assay (AID 1963591; active = well fitted inhibition curve with a large enough effect in the signal ratio in the repeat runs, not every such curve was filed as active; the % refers to the signal ratio). As to conditions: CRE-bla HEK293T, beta-lactamase FRET ratio; series mostly up to 92.4 µM. The essentials: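 HEK293T CRE-bla; 18 h preincubation; compound pin-transfer; NKH477 0.25 uM final, 3 h, 37 C; LiveBLAzer FRET substrate 2 h RT.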

Structures are written as SMILES. Results filed as inconclusive are left out. Activity calls are given as the source filed them. Unless noted, calls come from the whole dose curve.

Sequence of D(2) dopamine receptor (Homo sapiens) (P14416 whole entry, looked up): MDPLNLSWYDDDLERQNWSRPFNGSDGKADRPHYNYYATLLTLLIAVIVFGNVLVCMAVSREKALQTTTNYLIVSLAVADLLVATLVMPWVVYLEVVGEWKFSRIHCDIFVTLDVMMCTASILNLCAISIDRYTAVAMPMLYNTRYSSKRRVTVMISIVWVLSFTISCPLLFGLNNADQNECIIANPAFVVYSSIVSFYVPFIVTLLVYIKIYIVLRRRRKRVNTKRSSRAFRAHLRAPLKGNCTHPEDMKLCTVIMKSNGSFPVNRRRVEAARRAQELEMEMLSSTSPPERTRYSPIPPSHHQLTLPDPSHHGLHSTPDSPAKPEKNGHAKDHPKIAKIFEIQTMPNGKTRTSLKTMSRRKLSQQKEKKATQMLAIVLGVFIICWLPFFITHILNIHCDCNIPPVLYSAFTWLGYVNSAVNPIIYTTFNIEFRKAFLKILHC
Sequence of KiSS-1 receptor (Homo sapiens) (Q969F8 whole entry, looked up): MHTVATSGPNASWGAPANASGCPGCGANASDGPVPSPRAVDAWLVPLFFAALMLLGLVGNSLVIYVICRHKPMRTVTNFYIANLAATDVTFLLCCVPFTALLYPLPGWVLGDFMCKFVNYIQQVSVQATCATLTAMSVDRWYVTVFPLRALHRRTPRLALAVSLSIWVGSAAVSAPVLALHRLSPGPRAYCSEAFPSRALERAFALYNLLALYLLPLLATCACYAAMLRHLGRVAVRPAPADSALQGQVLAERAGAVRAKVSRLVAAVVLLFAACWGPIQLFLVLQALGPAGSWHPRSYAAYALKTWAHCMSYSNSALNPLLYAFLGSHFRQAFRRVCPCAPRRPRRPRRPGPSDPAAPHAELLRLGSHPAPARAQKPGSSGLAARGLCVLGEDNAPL
Sequence of 5-hydroxytryptamine receptor 2A (Homo sapiens) (P28223 whole entry, looked up): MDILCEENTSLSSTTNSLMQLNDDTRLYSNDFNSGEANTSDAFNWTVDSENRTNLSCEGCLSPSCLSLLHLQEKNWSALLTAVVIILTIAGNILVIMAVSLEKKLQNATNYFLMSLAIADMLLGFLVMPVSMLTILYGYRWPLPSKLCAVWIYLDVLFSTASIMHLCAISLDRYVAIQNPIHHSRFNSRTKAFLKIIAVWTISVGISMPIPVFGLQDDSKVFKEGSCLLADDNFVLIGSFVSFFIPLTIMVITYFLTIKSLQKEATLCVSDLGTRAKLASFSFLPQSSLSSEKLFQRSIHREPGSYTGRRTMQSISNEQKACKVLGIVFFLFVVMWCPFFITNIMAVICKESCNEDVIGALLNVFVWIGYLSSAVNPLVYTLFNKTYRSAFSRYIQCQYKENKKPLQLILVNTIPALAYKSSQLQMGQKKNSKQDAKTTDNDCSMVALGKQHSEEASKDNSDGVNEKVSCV
Sequence of Gonadotropin-releasing hormone receptor (Homo sapiens) (P30968 whole entry, looked up): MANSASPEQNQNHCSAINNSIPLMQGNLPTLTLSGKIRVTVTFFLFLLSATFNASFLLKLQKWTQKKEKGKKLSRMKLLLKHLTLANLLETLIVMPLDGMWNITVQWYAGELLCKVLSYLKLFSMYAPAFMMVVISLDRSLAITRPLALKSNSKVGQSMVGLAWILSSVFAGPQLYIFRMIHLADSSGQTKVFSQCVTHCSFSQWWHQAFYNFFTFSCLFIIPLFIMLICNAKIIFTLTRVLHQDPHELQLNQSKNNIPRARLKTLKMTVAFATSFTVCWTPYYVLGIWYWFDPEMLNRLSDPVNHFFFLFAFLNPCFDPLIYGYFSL
Sequence of Beta-2 adrenergic receptor (Homo sapiens) (P07550 whole entry, looked up): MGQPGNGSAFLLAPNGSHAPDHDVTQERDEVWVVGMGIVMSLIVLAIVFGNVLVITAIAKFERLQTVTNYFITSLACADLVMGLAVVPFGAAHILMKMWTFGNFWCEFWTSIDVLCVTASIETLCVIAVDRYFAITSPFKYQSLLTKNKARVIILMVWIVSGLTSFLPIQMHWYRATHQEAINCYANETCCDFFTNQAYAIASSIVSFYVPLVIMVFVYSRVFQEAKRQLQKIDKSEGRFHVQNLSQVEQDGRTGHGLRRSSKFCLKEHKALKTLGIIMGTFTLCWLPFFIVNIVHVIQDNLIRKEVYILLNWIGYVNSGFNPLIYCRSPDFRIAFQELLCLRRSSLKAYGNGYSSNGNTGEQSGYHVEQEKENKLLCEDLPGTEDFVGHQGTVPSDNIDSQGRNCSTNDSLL
Sequence of Muscarinic acetylcholine receptor M1 (Homo sapiens) (P11229 whole entry, looked up): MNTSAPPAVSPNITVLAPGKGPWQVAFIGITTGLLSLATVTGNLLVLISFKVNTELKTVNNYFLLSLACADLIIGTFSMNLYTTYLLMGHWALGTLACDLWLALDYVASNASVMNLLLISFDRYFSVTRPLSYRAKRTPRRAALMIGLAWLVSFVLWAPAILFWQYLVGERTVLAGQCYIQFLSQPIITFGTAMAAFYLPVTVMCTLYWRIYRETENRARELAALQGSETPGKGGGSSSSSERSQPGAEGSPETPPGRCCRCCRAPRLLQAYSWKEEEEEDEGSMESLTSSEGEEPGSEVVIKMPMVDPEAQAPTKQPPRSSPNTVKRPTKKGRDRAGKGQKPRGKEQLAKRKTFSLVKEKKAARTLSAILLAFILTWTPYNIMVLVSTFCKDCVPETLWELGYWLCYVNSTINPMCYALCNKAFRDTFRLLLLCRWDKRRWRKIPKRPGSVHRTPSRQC

With `CCCCCCOc1ccc(O)cc1`, the Potency is 21.7 µM (active) in test [1] and 48.6 µM (active) in test [11]. The Potency entry in [2], in [3], in [4], in test [5], in [6] and in test [7] was “inactive” throughout. For the same compound, the Potency entry in test [8], in test [9] and in test [10] was “inactive” throughout.
`COC(=O)CC(C)CCC=C(C)C` (stereo not given): the Potency was 68.6 µM (active) in [1] and 45.8 µM (active) in test [5]. The Potency result in test [2], in test [3], in test [4], in test [12], in [13] and in test [6] was “inactive” in each case. In addition, the Potency result in test [7], in test [8], in test [9], in test [14], in [10] and in test [15] was “inactive” in each case. Moreover, the Potency result in test [16] and in test [11] was “inactive” throughout.
Regarding `N#Cc1nc(Cl)c(Cl)c(Cl)c1Cl`, the Potency in test [1] is 2.43 µM (active); in test [5] it was 11.5 µM (active); in [17], 36.3 µM (active). For the same compound, the Potency result in test [2], in [3], in [4], in test [6], in [7] and in test [8] was “inactive” each time. Besides, the Potency entry in test [9], in test [10], in test [16] and in test [11] was “inactive” in each case.
Consider `O=C1CCCCCO1`, for which the Potency entry in test [1], in test [2], in test [3], in test [4], in test [5] and in test [17] was “inactive” each time. Also, the Potency result in test [6], in test [7], in test [8], in test [9], in test [14] and in [18] was “inactive” throughout. Further, the Potency entry in test [16] and in test [11] was “inactive” throughout.
With `N#Cc1ccc(C(c2ccc(C#N)cc2)n2cncn2)cc1`, the Potency result in test [1], in test [2], in [3], in test [4], in [5] and in [17] was “inactive” each time. Moreover, the Potency entry in test [12], in test [18], in test [10], in test [16] and in [11] was “inactive” in each case.
With `C[n+]1c2cc(N)ccc2cc2ccc(N)cc21` (tested in a mixture with another compound), the Potency is 6.68 µM (active) in test [1]; 16.9 µM (active) in [2]; 21.3 µM (active) in [3]; 16.9 µM (active) in test [4]; 19 µM (active) in test [7]; 19 µM (active) in test [9]. The Potency result in test [5], in [12], in [6] and in test [8] was “inactive” each time.
For the compound `COc1ccc(-c2nc3ccc(C4=NNC(=O)CC4C)cc3[nH]2)cc1` (stereo not given), the Potency entry in test [1], in test [2], in test [3], in test [4], in test [7] and in test [8] was “inactive” throughout. Moreover, the Potency entry in test [9], in test [15] and in test [11] was “inactive” throughout. Besides, the Potency in [6] is 0.23 µM (active).
For the compound `Cc1ccc(Nc2nccc(N(C)c3ccc4c(C)n(C)nc4c3)n2)cc1S(N)(=O)=O`, the Potency in test [1] was 4.22 µM (active); in test [10], 26.6 µM (active). The Potency entry in [2], in test [3], in test [4], in [6], in test [7] and in test [8] was “inactive” each time. Further, the Potency result in test [9] and in test [14] was “inactive” each time.

Source of the values: PubChem BioAssay (Tox21).
